From PubChem
The list is not random: actives were taken first. Their share in the collection is about 1.6%.
KCNQ2 enhance – potentiators of rat KCNQ2 potassium channel. Potassium voltage-gated channel subfamily KQT member 2 (Rattus norvegicus), O88943. CHO-K1 KCNQ2, FluxOR thallium flux fluorescence; stronger effect = higher value. B-score at 10 µM. hit rate 0.54% among 310,000. AID 2239, 2010;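 active = fluorescence ratio B-score at least 3 SD of library B-scores, with initial fluorescence B-score within 3 of them, cut at about 5.3 in these data; same plate scores as AID 2156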;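 note: B-score of peak minus minimum over baseline fluorescence ratio after K+ and Tl+ stimulus; positive B-score means potentiation of KCNQ2 with more thallium influx and brighter signal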
KCNQ2 block – rat KCNQ2 potassium channel inhibitors, primary screen, cell-based, CHO-K1, FluxOR thallium flux, B-score. 20 min; stronger effect = lower value. B-score at 10 µM. AID 2156, 2009. hit rate 1.1% among 310,000;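 active = fluorescence ratio B-score at most minus 3 library SDs, with starting brightness B-score within 2 library SDs, cut at about -5.5 in these data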
Kir21 conf inh – mouse Kir2.1 channel blockers, retest, confirmation, cell-based, FluxOR thallium flux, duplicate | Kir2.1-expressing cells, FluxOR thallium flux fluorescence; stronger effect = lower value | shares compounds with KCNQ2 enhance | Tl flux remaining, % of negative control (stronger effect = lower value), % at 10 µM | AID 2032, 2009 | hit rate 41% among 2,300;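 active = Primary-screen hit whose thallium flux fell at least 3 control SD below untreated wells in both duplicates, with normal baseline fluorescence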;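 note: 0% = blank wells without stimulus and 100% = stimulated no-compound controls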
Target sequence (P35561 whole entry, looked up): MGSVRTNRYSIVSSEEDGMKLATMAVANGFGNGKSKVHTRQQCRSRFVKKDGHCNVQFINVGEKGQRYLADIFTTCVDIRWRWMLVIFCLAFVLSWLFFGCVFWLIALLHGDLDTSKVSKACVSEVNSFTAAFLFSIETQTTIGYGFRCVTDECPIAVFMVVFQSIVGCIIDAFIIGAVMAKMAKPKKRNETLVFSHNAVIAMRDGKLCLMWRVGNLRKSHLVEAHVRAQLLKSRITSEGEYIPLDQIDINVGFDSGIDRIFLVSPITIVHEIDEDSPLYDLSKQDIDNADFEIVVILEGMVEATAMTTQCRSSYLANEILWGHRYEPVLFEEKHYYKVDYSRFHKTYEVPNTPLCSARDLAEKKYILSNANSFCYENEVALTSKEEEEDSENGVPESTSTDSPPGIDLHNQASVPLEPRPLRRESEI
HEK293 Tl flux – counter-screen for Kir2.1 inhibitors: effect in parental HEK293 cells | shares compounds with KCNQ2 enhance | hit rate 19% among 2,300 | FluxOR signal as % of negative control (100 = no effect), % at 10 µM | AID 2105 | FluxOR thallium flux fluorescence; 0% = unstimulated blank wells;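 active = dye signal at least 3 control SD above or below untreated wells in both duplicates, raw fluorescence within 3, either direction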;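 note: percent is based on the flux ratio of peak minus minimum fluorescence over baseline F0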
CHO-K1 ctr – nonspecific thallium flux increase in parental CHO-K1, confirmation, counter-screen for KCNQ2 potentiator project, cell-based, FluxOR thallium flux, duplicate; shares compounds with KCNQ2 enhance; parental CHO-K1 cells, FluxOR thallium flux fluorescence; zero = vehicle mean+3SD, 100% = vehicle-minus-blank window; activity increase over 3SD of controls, % at 10 µM; hit rate 43% among 1,200; AID 2282, 2010;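 active = signal rise of at least 3 SD above the untreated control mean, in both duplicate wells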;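 note: counter screen of KCNQ2 potentiator hits so any rise reflects channel-independent effects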
KCNQ1 sel pot – human KCNQ1 channel potentiation off-target, confirmation, selectivity assay for KCNQ2 potentiator project, cell-based, CHO, FluxOR thallium flux; activation over 3SD threshold, % at 10 µM; shares compounds with KCNQ2 enhance; hit rate 28% among 1,200; AID 2283, 2010; CHO KCNQ1 stable, FluxOR thallium flux fluorescence; beyond 3SD, as % of vehicle-control signal;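 active = fluorescence ratio rise of at least 3 SD of vehicle wells above their mean, in both replicate wells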;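 note: 0% = vehicle mean plus 3 SD and 100% = vehicle minus unstimulated blank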
KCNQ2 pot confirm – rat KCNQ2 channel potentiators, confirmation, cell-based, CHO, FluxOR thallium flux, duplicate; shares compounds with KCNQ2 enhance; CHO-KCNQ2 cells, FluxOR thallium flux fluorescence; hit rate 68% among 1,200; potentiation, less the hit threshold, % at 10 µM;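 active = fluorescence ratio rising 3 SD or more over the vehicle control mean in both replicates, plus primary screen hit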;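 note: peak minus minimum thallium fluorescence divided by baseline after K/Tl stimulus; 0% = vehicle mean plus 3 SD and 100% = vehicle minus unstimulated blank difference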
Kir21 spec – mouse Kir2.1 channel activation off-target, confirmation, selectivity assay for KCNQ2 potentiator project, cell-based, HEK293, FluxOR thallium flux; shares compounds with KCNQ2 enhance; HEK293 Kir2.1, FluxOR thallium flux fluorescence; activity over 3SD threshold, % at 10 µM; hit rate 2% among 1,200; AID 2345, 2010;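 active = fluorescence ratio rise of at least 3 SD above the vehicle-control mean, seen in both replicates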;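 note: 0% = vehicle mean plus 3 SD and 100% = vehicle minus no-stimulus blank window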
KCNQ2 W236L MoA – potentiators of retigabine-insensitive KCNQ2 W236L, mechanism study for KCNQ2 potentiator project, cell-based, rat KCNQ2 W236L, CHO, automated patch clamp | shares compounds with KCNQ2 enhance | automated patch clamp current | current increase over 3SD of negative controls (%), stronger effect = higher value, % at 25 µM | hit rate 10% among 940;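 active = current increase at least 3 SD of the untreated controls above them in both duplicate recordings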
The depositor's hits bear a star; i = inactive; x = not tested or not shown.

SMILES	KCNQ2 enhance	KCNQ2 block	Kir21 conf inh	HEK293 Tl flux	CHO-K1 ctr	KCNQ1 sel pot	KCNQ2 pot confirm	Kir21 spec	others
CCC1(c2ccc(F)cc2)NC(=O)N(CC(=O)N2CC(=O)Nc3ccccc32)C1=O (configuration not stated)	0.36	i	x	x	x	x	x	x
S=c1nc(C2CC2)[nH]c2ccccc12	15.6*	i	i	341.0%*	16.6*	-10.9	46.2*	-17.9	KCNQ2 W236L MoA=i
Cc1cccc(OCC(O)CN2CCc3ccccc3C2)c1 (configuration not stated)	1.3	i	42.0%*	i	x	x	x	x
Cc1ccc(S(=O)(=O)Nc2cc(=O)[nH]c(SCC(=O)Nc3cccc(C)c3)n2)cc1	5.29*	i	i	i	30.2*	-5.2	17.7*	-33.3	KCNQ2 W236L MoA=i
CC(CCN1C(Nc2ccccc2)=NC[C@@H]1Cc1ccccc1)c1ccccc1 (some centres not stated)	x	i	46.0%*	128.5%*	x	x	x	x
CC(C)(C)C(=O)Nc1nnc(COc2ccc(Cl)cc2)s1	0.12	i	x	x	x	x	x	x
CCONc1ncnc2nonc12	0.41	i	x	x	x	x	x	x
CC(C)[C@H](NC(=O)c1ccccc1)C(=O)OCC(=O)NCCc1ccc(F)cc1	x	i	x	x	x	x	x	x
COc1cc(/C=C2/SC(=S)N(CC(=O)O)C2=O)ccc1OC(=O)c1ccco1	x	i	x	x	x	x	x	x
CCc1nc(CNC(=O)C2CCC(=O)N(CCc3cccc(F)c3)C2)no1 (configuration not stated)	x	i	x	x	x	x	x	x
Cc1cc(N2CCOCC2)nc(NCc2ccccc2)n1	2.14	i	x	x	x	x	x	x
Cc1cc(Cl)c(S(=O)(=O)N2CCCCCC2)cc1OCC(=O)NC1CCCCC1	25.2*	i	i	129.5%*	-0.6	-14.1	163.7*	-33.1	KCNQ2 W236L MoA=i
CC1CCN(C(=O)CSc2nc(C(C)C)nc3c2c(=O)n(C)c(=O)n3C)CC1	27*	i	i	i	20.9*	-1.7	123.8*	-24.1	KCNQ2 W236L MoA=i
Cc1ccc(-n2nc3c(=O)n(CCCC(=O)NC4CCC(C)CC4)nc(C)c3c2C)cc1 (configuration not stated)	0.07	i	x	x	x	x	x	x
CN(C)CCCOc1ccc(C(C)(C)c2ccccc2)cc1	x	i	36.5%*	i	x	x	x	x
O=c1[nH]nnc2c1sc1nc(N3CCOCC3)c3c(c12)CCCC3	1.66	i	x	x	x	x	x	x
Brc1ccc(CNCc2cccs2)cc1	x	i	x	x	x	x	x	x
COc1ccsc1NC(=O)OCc1ccc(Cl)cc1	x	i	x	x	x	x	x	x
Cc1ccc(COc2ccc(CNCCCN3CCCCCC3=O)cc2)cc1	x	i	x	x	x	x	x	x
CC(C)Cn1c(=O)c(C(=O)Nc2ccccc2S(N)(=O)=O)c(O)c2ccccc21	x	i	x	x	x	x	x	x
CCCCOc1ccc(CSC(=N)N)cc1Cl	x	i	27.5%*	i	x	x	x	x
CC(=O)Nc1ccc(NC(=O)c2ccc3c(c2)CCN3S(C)(=O)=O)cc1	x	i	x	x	x	x	x	x
CCOC(=O)C(=CNc1ccc(S(N)(=O)=O)cc1)C(=O)OCC	x	i	x	x	x	x	x	x
Cc1ccc(S(=O)(=O)N2CCN(c3ccccc3)CC2)cc1C(N)=O	0.77	i	x	x	x	x	x	x
CCCCN(CCCNC(=O)CN1C(=O)COc2ccc(S(=O)(=O)N3CCC(C)CC3)cc21)Cc1ccccc1	0.9	i	66.5%*	i	x	x	x	x
SMILES	KCNQ2 enhance	KCNQ2 block	Kir21 conf inh	HEK293 Tl flux	CHO-K1 ctr	KCNQ1 sel pot	KCNQ2 pot confirm	Kir21 spec	others
COCCNC(=O)/C(C#N)=C/c1cccs1	x	i	x	x	x	x	x	x
CC(C)CNC(=O)c1cccc(NC(=O)C(C)Oc2ccccc2)c1 (configuration not stated)	x	i	x	x	x	x	x	x
Cc1ccc(C(=O)Nc2cccc3ccccc23)cc1	0.99	i	x	x	x	x	x	x
NC(=Nc1ccccc1)Nc1ccccc1	5.84*	i	i	i	8.7*	-5.8	19.6*	-23.1	KCNQ2 W236L MoA=i
O=C(O)c1ccc2c(c1)C(=O)N(CCc1c[nH]c3ccccc13)C2=O	0.31	i	x	x	x	x	x	x
COCCN(C(=O)COC(=O)c1cc(C)oc1C)c1c(N)n(Cc2ccccc2)c(=O)[nH]c1=O	x	i	x	x	x	x	x	x
CCN(CCNCC(O)COCc1ccc(Cl)cc1)c1cccc(C)c1 (configuration not stated)	x	i	36.5%*	i	x	x	x	x
COc1ccc(CCNC(=O)c2c[nH]c3ccc(F)cc3c2=O)cc1OC	2.05	i	x	x	x	x	x	x
Cc1sc2nc[nH]c(=S)c2c1-c1ccccc1	11.7*	i	i	i	-12.0	13.3*	39.7*	-23.7	KCNQ2 W236L MoA=i
COc1ccc(CN2CCN(CCc3ccccc3)C(CCO)C2)cc1Cn1cncn1 (configuration not stated)	x	i	x	x	x	x	x	x
O=[N+]([O-])c1ccccc1NC1CCN(Cc2ccccc2)CC1	0.74	i	33.0%*	i	x	x	x	x
Cc1ccccc1OCc1nnc(SCC(=O)NCc2ccccc2)n1C	x	i	x	x	x	x	x	x
CCc1cc2c(nc1CC)CCN(CC/C(C)=N/OC[C@H]1O[C@H](c3ccccc3)C=C[C@@H]1Oc1ccc(OC)cc1)C2	x	i	x	x	x	x	x	x
OC1CCCN(Cc2ccc3ccc4cccc5ccc2c3c45)C1 (configuration not stated)	x	i	48.0%*	i	x	x	x	x
Fc1cccc2sc(Nc3nc4c(F)cccc4s3)nc12	1.28	i	i	i	x	x	x	x
CCCCn1c(N)c(N(CCOC)C(=O)c2nn(CC)c(=O)c3ccccc23)c(=O)[nH]c1=O	0.19	i	x	x	x	x	x	x
Cc1ccc(-c2ccc(C(=O)O)[nH]2)cc1	x	i	x	x	x	x	x	x
